In the library only some 1.3% were active in any assay of this set; here they are far more common.
BRCA1 expr up = BRCA1 expression activation; MCF7-BRCA1-FFLuc reporter, luminescence, 48 h; response scale: scaled: vehicle 0%, 10 µM genistein 100%; Potency, µM (highest dose often 46.1 µM), without a hit: at the top dose activation, most hits filed as activators; AID 624202; hit rate 1.1% among 380,000; note: potency is the fitted concentration of half-maximal effect; nearly all actives have a fitted effect of over 80% in size
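Luminescence from a BRCA1-driven firefly luciferase in MCF7 cells was read after 48 h compound exposure at 37 C. Data normalized against DMSO and a 10microM genistein activation control, then curve-fitted across the titration.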
Integrin act MD = activates integrin-mediated alleviation for muscular dystrophy. hit rate 0.064% among 350,000. Potency, µM (top dose mostly 38.3 µM), without a hit: top-dose activation, most hits filed as activators. alpha7betagal myoblasts, beta-gal FDG fluorescence, 48 h;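 note: potency is the fitted concentration of half-maximal effect; 100% = response of the positive control SU9516; nearly all actives have a fitted effect of over 60% in size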
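Alpha7betagal+/- myoblasts (passage 13) were plated 16-24 hr, then exposed to compounds (1:260 dilution of DMSO stock) for 48 hours at 37C. After MPER lysis, β-galactosidase reporter activity was read as FDG fluorescence (ex 480/em 540) after 30 minutes.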
IL2 activator = IL-2 activation; IL-2 activation reporter assay, cell-based qHTS; stimulated with anti-CD3/CD4/CD28 beads; in transgenic mouse T cells; activation, % (series mostly up to about 46 µM); hit rate 0.065% among 360,000; in the data active = activation above about 50%; inconclusive = mostly about 30% to 49%; note: 0% is about no effect
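Unstimulated transgenic mouse T cells; 60-min compound exposure; bead-based TCR/CD4/CD28 stimulation; 18 h culture, 37 degrees C; dual fluorescence (EGFP, DsRed) plate cytometry.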
PKM2 act = increases activity of human pyruvate kinase M2 | P14618 | purified PKM2, Kinase-Glo ATP luminescence, activation; response scale: 0% is enzyme alone, no compound | Potency, µM (series often up to 57.5 µM), without a hit: at the highest dose activation, hits mostly activators | hit rate 0.34% among 260,000 | AID 1631; note: potency is the fitted concentration of half-maximal effect; % is set by controls: 0 for no effect and ±100 for the full control effect; nearly all actives have a fitted effect of over 55% in size
Target sequence (P14618 whole entry, looked up): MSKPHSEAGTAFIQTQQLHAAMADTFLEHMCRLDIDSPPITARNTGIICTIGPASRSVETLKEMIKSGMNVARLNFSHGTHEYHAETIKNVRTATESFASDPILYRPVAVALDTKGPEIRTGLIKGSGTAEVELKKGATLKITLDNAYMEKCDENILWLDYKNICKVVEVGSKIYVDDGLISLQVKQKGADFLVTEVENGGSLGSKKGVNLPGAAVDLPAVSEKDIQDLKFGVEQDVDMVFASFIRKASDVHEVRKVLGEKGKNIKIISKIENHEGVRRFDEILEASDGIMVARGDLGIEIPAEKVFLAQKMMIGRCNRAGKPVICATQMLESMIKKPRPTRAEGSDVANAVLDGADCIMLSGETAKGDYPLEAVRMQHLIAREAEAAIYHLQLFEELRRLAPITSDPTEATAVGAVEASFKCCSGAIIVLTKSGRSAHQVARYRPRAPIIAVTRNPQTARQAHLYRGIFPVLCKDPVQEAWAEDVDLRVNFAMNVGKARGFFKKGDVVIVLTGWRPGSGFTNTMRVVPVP
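Purified hPK-M2 (>95% pure) converted ADP (0.1 mM final) to ATP with 0.5 mM PEP in 50 mM imidazole pH7.2, KCl, MgCl2, Tween 20, BSA; 1 h at room temperature. ATP detected by Kinase-Glo luminescence.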
Anesthetic bind = candidate novel general anesthetic via apoferritin binding. P02791. apoferritin/1-aminoanthracene competitive binding, fluorescence. Potency, µM (series often up to 77.5 µM), for the others: top-dose activity change, negative = displacement, most hits filed as inhibitors. hit rate 0.074% among 350,000; note: potency is the fitted concentration of half-maximal effect; % is set by controls: 0 for no effect and ±100 for the full control effect; nearly all actives have a fitted effect of over 20% in size
Target sequence (P02791 2-175 limits assumed): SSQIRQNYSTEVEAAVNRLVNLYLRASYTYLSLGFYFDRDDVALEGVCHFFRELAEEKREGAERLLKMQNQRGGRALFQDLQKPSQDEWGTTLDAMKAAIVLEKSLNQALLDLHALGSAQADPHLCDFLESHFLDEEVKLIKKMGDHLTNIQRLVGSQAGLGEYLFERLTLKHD
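Horse-spleen apoferritin (10 uM) in 50% saturated 1-aminoanthracene in PBS was incubated 10 min at room temperature with compound. Fluorescence (ex 380, em 535 nm) was normalized to free and bound 1-AMA, with concentration-response fitted by a four-parameter Hill equation.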
The depositor's hits bear a star; ? = inconclusive; . = no result given; [ ] = remark or other dose. Unless noted, calls come from the whole dose curve; as a rule, active = well fitted curve in the direction sought with a large enough effect; inconclusive = small, poorly fitted or top-dose-only effect, or another doubt; inactive = no such curve, though single readings can be large; an effect the other way counts as inactive or inconclusive.

SMILES | BRCA1 expr up | Integrin act MD | IL2 activator | PKM2 act | Anesthetic bind
CC1(C)CC(=O)c2c(Cc3ccccc3)noc2C1 | 23% | 19% | 1 | -11% | ?
O=C(O)c1ccc(CNCc2cccc(OCc3ccc(F)cc3)c2)cc1 | 13% | 1% | -2 | . | -4%
CC(C)c1ccc(CNc2ncccn2)cc1 | 11µM* | -16% | 1 | -4% | -20%
Cc1cc(C(=O)COC(=O)c2ccc(NC(=O)CC#N)cc2)c(C)n1C1CC1 | 4.5µM* | 9% | 3 | . | .
CCC(C)c1ccc(NC(=O)N2CCOCC2)cc1 (stereo not given) | 10µM* | -11% | 0 | -7% | -15%
CCc1cnc2c(c1SC(C(C)=O)C(=O)N(C)C)c(=O)n(C)c(=O)n2C (stereo not given) | . | . | . | . | -2%
CCn1cc(C(=O)N2CCN(c3ccccc3)CC2)c(=O)c2cc(S(=O)(=O)N3CCCC3)ccc21 | . | . | . | . | 5%
Cc1cccc(-c2cc(NC(=O)COc3ccccc3F)n(-c3ccccc3)n2)c1 | 0% | . | . | . | 0%
O=C(CCC(=O)c1ccc(Cl)cc1)OCC(=O)c1ccccc1 | 16% | 17% | -2 | 0% | 13µM*
O=C(O)CCC1CCCC1 | . | . | . | . | 7%
COC(=O)C1=NNC2(c3ccc(C)cc3)C(=O)N(c3ccc(C)cc3)C(=O)C12 (stereo not given) | 10% | -6% | 2 | -3% | -12%
CCOC(=O)c1ccc(NC(=O)C(Cc2ccccc2)N2Cc3ccccc3C2=O)cc1 (stereo not given) | . | . | . | . | -15%
CC(=O)c1ccc(NC(=O)c2cnn3ccccc23)cc1 | -69% | 20% | -3 | -2% | -7%
CCCNC(=O)/C=C/c1ccc(C(C)C)cc1 | 13µM* | -18% | 0 | -8% | 0%
CN(C)/[N+]([O-])=N/Oc1ccc([N+](=O)[O-])cc1[N+](=O)[O-] | -36% | . | . | . | .
c1ccc2c(c1)ncn2Cc1nnc2sc(-c3ccncc3)nn12 | 9% | -19% | 1 | 8.9µM* | 3%
O=C(NC(=S)Nc1ccc2c(c1)OCO2)c1ccc(Cl)cc1 | 6.3µM* | -3% | -1 | 6% | -7%
CSc1ccccc1OCc1cc(C(=O)N(C)Cc2cnccn2)no1 | ? | 21% | 1 | -2% | -18%
COc1cc(OC)c(/C=C/c2nccc3ccccc23)c(OC)c1 | -51% | . | . | . | .
CCSc1ccccc1C(=O)Nc1nc2ccccc2c(=O)[nH]1 | -2% | 41% | 2 | 1% | -18%
CCCOc1cccc(C(=O)Nc2ccc(-c3nc4ccccc4o3)cc2)c1 | . | . | . | . | -3%
COc1ccc(C2=Nn3c(nnc3-c3ccc(OC)c(OC)c3)SC2)cc1OC | . | . | . | . | -8%
CC1CCCCN1C(=O)COC(=O)c1ccc(N2CCCC2=O)cc1 (stereo not given) | 34% | 7% | 3 | . | .
COc1ccc(N2CC(NC(=O)c3cc4ccccc4o3)CC2=O)cc1 (stereo not given) | . | . | . | . | 2%
O=C(NCc1ccccn1)C1(C(F)(F)F)C/C(=C\Cc2ccccc2)CCCO1 (stereo not given) | . | . | . | . | -20%
SMILES | BRCA1 expr up | Integrin act MD | IL2 activator | PKM2 act | Anesthetic bind
O=C(Cc1ccc(Br)cc1)NC1CCCCC1 | 68% | -2% | -2 | 2% | -6%
Cc1ccc(NP(=O)(Nc2ccc(C)cc2)Nc2ccc(C)cc2)cc1 | -9% | 3.2µM* | -3 | -6% | -6%
C/C(=N/NC(=O)c1ccccn1)c1c[nH]c2ccccc12 | 7.1µM* | ? | 0 | -3% | -3%
c1ccc(-c2cnnc(-c3ccccn3)n2)cc1 | 4.5µM* | -22% | -3 | . | .
O=C(NCCc1ccccc1)c1cccc(Br)c1 | 13µM* | 12% | -4 | 1% | ?
COc1nc(-c2ccccc2)ccc1-c1noc(-c2ccccc2)n1 | 6.3µM* | 31% | 0 | -7% | 1%
CCOc1ccccc1NC(=O)C(=O)/C=C(\O)c1cc(OC)ccc1OC | -31% | -26% | -2 | 0% | -14%
Cc1ccc2[nH]c(CSc3nnc(NC(=O)c4ccccc4C)s3)cc(=O)c2c1 | . | . | . | . | -10%
S=C(Nc1ccc(Cl)cc1)Nc1ccc2c(c1)OCCO2 | 7.1µM* | 6% | -3 | 1% | -4%
Cc1ccc(NC(CC(=O)c2ccccc2)C(=O)O)cc1Cl (stereo not given) | 27% | 0% | -2 | 2% | -5%
CCOC(=O)/C(C#N)=C/Nc1ccccc1OC | 2.2µM* | 4% | -3 | -5% | 78%
COc1ccccc1CNc1cc(C)ccn1 | -5% | 2.5µM* | -2 | 5% | ?
COc1cc2nc3c(c([Si](C)(C)C(C)(C)C)c2cc1OC)Cn1c-3cccc1=O | . | . | . | -1% | 71%
CCc1ccc(C(=O)Nc2ccc3nc(C)ccc3c2)cc1 | 3.2µM* | -5% | -3 | . | -1%
Cc1cccn2c(=O)c3cc(C(=O)NCCC4=CCCCC4)n(C)c3nc12 | 0% | 19% | -2 | . | 2%
CC(=O)Nc1ccc(-c2csc(NCc3ccco3)n2)cc1 | ? | 7% | 0 | 12% | -18%
Cn1c(SCc2ccccc2)nnc1-c1ccc2c(c1)OCO2 | 6.3µM* | -13% | -1 | -1% | -8%
O=C(COc1ccc(-c2ccccc2)cc1)N1CCCC1 | 13µM* | -9% | -2 | -1% | -11%
N#Cc1c(N)nc2c(c1N)CC(COc1ccccc1)O2 (stereo not given) | 11µM* | 18% | -2 | 5% | 4%

High-throughput results deposited in PubChem BioAssay by National Center for Advancing Translational Sciences (NCATS).
